Measurements reported in the supplement of paper PMC10849652.
Of roughly 8,800 targets only a part is listed; those with a hit were picked by preference. About 0.5% of all pairs of compound and target were hits. Unmarked numbers belong to inactive results.

Key:
Experiment in all cases: log2 fold change, soluble protein after heating vs DMSO (PISA); higher = thermal stabilisation; K562 lysate, 10 uM; active = over 0.2 and 3.5 SD of the protein, either way, in both replicates (recomputed)
vemurafenib = compound: CCCS(=O)(=O)Nc1ccc(F)c(C(=O)c2c[nH]c3ncc(-c4ccc(Cl)cc4)cc23)c1F [vemurafenib]
How it was run: (§1)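 Log-two fold change in thermal stability relative to solvent controls is reported from duplicates. For each sample, crude K562 extract from dounce-homogenised pellets in PBS pH 7.4 with 1 mM MgCl2, at 1 mg/mL protein, was treated with 10 μM compound for 30 min. Aliquots heated for 3 min across 48°C-58°C were pooled, brought to 0.5% NP-40 at 4°C and cleared at 21,000xg for 90 min. The supernatant was quantified by TMTpro 16plex LC-MS/MS with channel sums equalised.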

[1] = compound: CCCS(=O)(=O)Nc1ccc(F)c(C(=O)c2c[nH]c3ncc(Cl)cc23)c1F
How it was run: as §1

barasertib = compound: CCN(CCCOc1ccc2c(Nc3cc(CC(=O)Nc4cccc(F)c4)[nH]n3)ncnc2c1)CCOP(=O)(O)O [barasertib]
How it was run: as §1

[2] = compound: CC[C@@H]1C(=O)N(C)c2cnc(Nc3ccc(C(=O)NC4CCN(C)CC4)cc3OC)nc2N1C1CCCC1
How it was run: as §1

volasertib = compound: CC[C@@H]1C(=O)N(C)c2cnc(Nc3ccc(C(=O)N[C@H]4CC[C@H](N5CCN(CC6CC6)CC5)CC4)cc3OC)nc2N1C(C)C [volasertib]
How it was run: as §1

[3] = compound: CCn1c(C(=O)N(C2CC2)C2CC2)cc2c3c(ncn3C)c(Nc3cc(C)n(C)n3)nc21
How it was run: as §1

[4] = compound: CCn1cc(-c2ccnc3[nH]c(-c4cccc(CN(C)C)c4)cc23)c(-c2ccc(NC(=O)N(C)C)cc2)n1
How it was run: as §1

[5] = compound: CN1CCC(CNc2ccc3ncc(-c4cccc(OC(F)(F)F)c4)n3n2)CC1
How it was run: as §1

saracatinib = compound: CN1CCN(CCOc2cc(OC3CCOCC3)c3c(Nc4c(Cl)ccc5c4OCO5)ncnc3c2)CC1 [saracatinib]
How it was run: as §1

sotrastaurin = compound: CN1CCN(c2nc(C3=C(c4c[nH]c5ccccc45)C(=O)NC3=O)c3ccccc3n2)CC1 [sotrastaurin]
How it was run: as §1

alvocidib = compound: CN1CC[C@H](c2c(O)cc(O)c3c(=O)cc(-c4ccccc4Cl)oc23)[C@H](O)C1 [alvocidib]
How it was run: as §1

Tubastatin A = compound: CN1CCc2c(c3ccccc3n2Cc2ccc(C(=O)NO)cc2)C1 [Tubastatin A]
How it was run: as §1

[6] = compound: CNC(=O)C1=CC=CC=C1NC2=NC(=NC=C2Cl)NC3=C(C=C(C=C3)N4CCOCC4)OC
How it was run: as §1

defactinib = compound: CNC(=O)c1ccc(Nc2ncc(C(F)(F)F)c(NCc3nccnc3N(C)S(C)(=O)=O)n2)cc1 [defactinib]
How it was run: as §1

[7] = compound: CNc1nc(-c2ccc3c(N)n[nH]c3c2)cc(N2C[C@@H](C(=O)NC3CCCCC3)CC[C@H]2C)n1
How it was run: as §1

encorafenib = compound: COC(=O)N[C@@H](C)CNc1nccc(-c2cn(C(C)C)nc2-c2cc(Cl)cc(NS(C)(=O)=O)c2F)n1 [encorafenib]
How it was run: as §1

[8] = compound: COC(=O)[C@H](CCSC)NC(=O)C1=C(C=C(C=C1)NC[C@H](CS)N)C2=CC=CC=C2
How it was run: as §1

alisertib = compound: COc1cc(Nc2ncc3c(n2)-c2ccc(Cl)cc2C(c2c(F)cccc2OC)=NC3)ccc1C(=O)O [alisertib]
How it was run: as §1

[9] = compound: COc1cc2nc(-c3cc(F)ccc3O)nc(N[C@@H]3CNC[C@H]3C(C)(C)O)c2cc1OC
How it was run: as §1

gefitinib = compound: COc1cc2ncnc(Nc3ccc(F)c(Cl)c3)c2cc1OCCCN1CCOCC1 [gefitinib]
How it was run: as §1

Sequence of UniProt Q8TE04 (Q8TE04 whole entry, looked up): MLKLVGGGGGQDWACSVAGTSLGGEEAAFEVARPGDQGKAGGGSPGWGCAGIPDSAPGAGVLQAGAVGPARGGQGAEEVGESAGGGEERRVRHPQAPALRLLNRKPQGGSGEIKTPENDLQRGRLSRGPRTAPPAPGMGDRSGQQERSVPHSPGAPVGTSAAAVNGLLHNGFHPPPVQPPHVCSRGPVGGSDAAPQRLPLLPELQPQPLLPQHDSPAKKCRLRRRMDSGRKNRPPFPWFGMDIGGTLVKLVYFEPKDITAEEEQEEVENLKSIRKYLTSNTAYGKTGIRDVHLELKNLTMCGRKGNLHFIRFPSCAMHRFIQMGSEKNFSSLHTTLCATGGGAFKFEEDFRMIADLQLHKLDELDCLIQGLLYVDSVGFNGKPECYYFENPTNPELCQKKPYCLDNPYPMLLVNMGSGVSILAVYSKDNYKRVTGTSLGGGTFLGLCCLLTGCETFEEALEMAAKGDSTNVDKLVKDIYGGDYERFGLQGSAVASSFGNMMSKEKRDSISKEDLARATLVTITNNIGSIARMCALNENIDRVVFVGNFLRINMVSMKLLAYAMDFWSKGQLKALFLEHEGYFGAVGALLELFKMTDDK
Sequence of UniProt Q8TDX7 (Q8TDX7 whole entry, looked up): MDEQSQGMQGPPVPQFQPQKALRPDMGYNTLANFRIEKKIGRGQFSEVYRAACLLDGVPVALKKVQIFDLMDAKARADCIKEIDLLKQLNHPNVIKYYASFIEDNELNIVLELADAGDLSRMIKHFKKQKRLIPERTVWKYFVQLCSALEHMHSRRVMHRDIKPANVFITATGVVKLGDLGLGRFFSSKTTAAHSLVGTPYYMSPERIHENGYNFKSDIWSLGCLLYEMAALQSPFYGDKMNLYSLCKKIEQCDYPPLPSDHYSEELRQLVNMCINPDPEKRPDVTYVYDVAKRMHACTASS
Sequence of UniProt O00221 (O00221 whole entry, looked up): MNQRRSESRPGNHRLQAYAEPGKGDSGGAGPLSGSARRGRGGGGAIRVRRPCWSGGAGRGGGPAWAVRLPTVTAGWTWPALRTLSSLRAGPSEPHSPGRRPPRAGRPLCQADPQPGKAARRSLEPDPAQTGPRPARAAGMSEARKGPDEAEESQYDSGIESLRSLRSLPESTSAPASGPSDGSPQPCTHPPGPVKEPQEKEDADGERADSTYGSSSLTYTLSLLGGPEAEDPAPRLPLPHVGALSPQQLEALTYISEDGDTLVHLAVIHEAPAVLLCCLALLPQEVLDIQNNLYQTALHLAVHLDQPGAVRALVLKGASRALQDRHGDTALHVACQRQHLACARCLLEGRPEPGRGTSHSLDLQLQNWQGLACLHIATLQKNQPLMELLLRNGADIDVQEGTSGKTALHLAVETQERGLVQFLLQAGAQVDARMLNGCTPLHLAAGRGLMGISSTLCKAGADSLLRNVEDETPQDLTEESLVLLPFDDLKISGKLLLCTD
Sequence of UniProt P52948 (P52948 whole entry, looked up): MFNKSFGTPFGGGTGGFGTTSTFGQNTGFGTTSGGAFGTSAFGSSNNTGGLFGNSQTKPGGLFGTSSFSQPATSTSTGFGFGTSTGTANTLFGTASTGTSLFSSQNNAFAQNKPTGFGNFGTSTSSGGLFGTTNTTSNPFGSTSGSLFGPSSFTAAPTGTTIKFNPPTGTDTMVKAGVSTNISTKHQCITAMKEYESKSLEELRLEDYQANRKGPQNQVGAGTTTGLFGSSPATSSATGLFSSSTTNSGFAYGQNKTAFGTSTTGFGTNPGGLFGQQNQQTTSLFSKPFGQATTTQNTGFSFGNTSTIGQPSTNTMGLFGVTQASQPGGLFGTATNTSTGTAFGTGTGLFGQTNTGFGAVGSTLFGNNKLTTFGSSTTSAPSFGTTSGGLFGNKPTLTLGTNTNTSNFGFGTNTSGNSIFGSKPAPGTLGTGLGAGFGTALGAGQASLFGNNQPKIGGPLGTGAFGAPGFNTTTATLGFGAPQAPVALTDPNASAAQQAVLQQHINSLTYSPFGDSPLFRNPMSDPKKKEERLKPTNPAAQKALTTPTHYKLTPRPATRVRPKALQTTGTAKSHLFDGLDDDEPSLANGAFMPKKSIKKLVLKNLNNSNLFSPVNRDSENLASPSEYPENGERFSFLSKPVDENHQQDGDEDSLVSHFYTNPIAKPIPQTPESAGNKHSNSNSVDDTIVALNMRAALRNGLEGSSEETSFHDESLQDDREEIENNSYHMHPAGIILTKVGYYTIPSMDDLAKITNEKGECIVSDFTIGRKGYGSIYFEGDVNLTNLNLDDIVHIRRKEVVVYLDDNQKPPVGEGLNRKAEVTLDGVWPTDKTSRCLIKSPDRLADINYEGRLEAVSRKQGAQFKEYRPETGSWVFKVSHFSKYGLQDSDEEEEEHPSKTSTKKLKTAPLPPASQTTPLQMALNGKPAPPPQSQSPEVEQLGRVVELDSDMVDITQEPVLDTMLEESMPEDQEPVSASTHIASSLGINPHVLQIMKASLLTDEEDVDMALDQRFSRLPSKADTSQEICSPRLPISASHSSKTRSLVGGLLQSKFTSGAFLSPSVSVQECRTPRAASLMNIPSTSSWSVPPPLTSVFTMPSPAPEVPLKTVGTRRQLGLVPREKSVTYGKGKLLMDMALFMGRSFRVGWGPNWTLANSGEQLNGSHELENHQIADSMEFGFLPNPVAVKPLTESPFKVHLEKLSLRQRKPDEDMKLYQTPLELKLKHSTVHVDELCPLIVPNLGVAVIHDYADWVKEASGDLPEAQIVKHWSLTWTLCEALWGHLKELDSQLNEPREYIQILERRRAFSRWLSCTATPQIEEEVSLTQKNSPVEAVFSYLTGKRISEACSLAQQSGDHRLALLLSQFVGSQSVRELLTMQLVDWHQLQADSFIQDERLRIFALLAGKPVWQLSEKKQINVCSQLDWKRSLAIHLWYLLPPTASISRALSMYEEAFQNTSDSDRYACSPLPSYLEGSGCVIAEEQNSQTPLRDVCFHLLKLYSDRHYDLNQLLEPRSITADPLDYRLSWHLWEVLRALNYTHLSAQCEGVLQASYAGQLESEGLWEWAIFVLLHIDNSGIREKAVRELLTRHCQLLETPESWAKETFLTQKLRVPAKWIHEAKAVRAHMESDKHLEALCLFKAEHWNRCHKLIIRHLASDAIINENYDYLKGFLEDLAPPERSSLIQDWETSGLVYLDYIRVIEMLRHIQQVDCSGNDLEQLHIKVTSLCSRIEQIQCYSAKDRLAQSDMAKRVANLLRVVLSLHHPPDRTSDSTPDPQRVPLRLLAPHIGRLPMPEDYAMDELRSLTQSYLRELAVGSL
Sequence of UniProt P04181 (P04181 whole entry, looked up): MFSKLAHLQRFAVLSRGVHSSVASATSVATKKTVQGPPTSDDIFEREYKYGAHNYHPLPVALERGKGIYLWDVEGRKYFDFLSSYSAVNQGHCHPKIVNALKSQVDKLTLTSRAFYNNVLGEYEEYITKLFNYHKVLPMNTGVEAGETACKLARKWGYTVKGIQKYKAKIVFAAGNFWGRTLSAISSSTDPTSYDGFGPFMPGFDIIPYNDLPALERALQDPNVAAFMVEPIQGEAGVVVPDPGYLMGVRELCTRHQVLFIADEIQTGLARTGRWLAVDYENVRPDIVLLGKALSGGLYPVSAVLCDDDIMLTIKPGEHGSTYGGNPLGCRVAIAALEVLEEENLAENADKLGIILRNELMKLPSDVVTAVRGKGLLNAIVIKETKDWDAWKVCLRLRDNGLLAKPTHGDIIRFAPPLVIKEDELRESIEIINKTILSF
Sequence of UniProt Q9BZF3 (Q9BZF3 whole entry, looked up): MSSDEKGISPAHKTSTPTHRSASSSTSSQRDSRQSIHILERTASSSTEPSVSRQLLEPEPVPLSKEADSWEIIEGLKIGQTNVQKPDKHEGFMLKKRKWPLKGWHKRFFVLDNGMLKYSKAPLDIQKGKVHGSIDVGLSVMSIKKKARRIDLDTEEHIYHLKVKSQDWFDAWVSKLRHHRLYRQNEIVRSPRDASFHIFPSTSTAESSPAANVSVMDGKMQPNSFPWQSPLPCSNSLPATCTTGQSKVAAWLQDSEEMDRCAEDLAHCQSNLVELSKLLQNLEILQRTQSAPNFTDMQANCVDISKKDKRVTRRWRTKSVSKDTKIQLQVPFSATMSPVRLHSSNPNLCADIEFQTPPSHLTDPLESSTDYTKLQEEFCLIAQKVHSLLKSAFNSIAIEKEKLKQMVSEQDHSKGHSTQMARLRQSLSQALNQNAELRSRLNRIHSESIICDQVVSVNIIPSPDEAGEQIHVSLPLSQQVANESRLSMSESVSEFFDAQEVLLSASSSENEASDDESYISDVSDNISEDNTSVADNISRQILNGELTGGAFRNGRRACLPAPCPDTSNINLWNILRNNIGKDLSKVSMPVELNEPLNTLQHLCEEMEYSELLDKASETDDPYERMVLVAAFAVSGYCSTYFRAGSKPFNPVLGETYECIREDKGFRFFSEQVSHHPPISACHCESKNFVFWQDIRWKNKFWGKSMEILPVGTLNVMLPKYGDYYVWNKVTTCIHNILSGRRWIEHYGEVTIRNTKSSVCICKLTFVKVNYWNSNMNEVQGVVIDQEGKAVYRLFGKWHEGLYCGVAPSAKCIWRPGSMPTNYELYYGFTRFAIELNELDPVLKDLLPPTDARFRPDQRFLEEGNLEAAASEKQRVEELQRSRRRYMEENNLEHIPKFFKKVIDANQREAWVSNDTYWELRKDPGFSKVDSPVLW
Sequence of UniProt Q9Y530 (Q9Y530 whole entry, looked up): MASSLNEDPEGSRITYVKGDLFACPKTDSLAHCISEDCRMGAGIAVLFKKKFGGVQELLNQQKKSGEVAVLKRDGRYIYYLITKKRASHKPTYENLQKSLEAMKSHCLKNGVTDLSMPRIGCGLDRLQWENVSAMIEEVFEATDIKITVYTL
Sequence of UniProt O00483 (O00483 whole entry, looked up): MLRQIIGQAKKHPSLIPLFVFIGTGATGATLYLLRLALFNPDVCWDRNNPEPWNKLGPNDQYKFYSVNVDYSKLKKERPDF
Sequence of UniProt Q99417 (Q99417 whole entry, looked up): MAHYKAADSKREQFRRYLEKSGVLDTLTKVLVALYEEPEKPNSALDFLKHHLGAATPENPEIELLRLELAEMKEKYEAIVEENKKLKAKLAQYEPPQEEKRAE

Target | log2 fold change (vemurafenib) | log2 fold change [1] | log2 fold change (barasertib) | log2 fold change [2] | log2 fold change (volasertib) | log2 fold change [3] | log2 fold change [4] | log2 fold change [5] | log2 fold change (saracatinib) | log2 fold change (sotrastaurin) | log2 fold change (alvocidib) | log2 fold change (Tubastatin A) | log2 fold change [6] | log2 fold change (defactinib) | log2 fold change [7] | log2 fold change (encorafenib) | log2 fold change [8] | log2 fold change (alisertib) | log2 fold change [9] | log2 fold change (gefitinib)
NACC1 (UniProt Q96RE7) | -0.039 | -0.003 | 0.039 | -0.027 | 0.008 | 0.004 | -0.059 | -0.003 | -0.016 | 0.034 | -0.02 | -0.086 | 0.002 | -0.01 | 0.016 | 0.022 | 0.024 | 0.018 | -0.012 | -0.019
NUP98 (UniProt P52948) | 0.001 | 0.035 | 0.02 | -0.005 | -0.071 | 0.031 | -0.062 | 0.019 | 0.073 | -0.005 | -0.019 | -0.117 | 0.029 | 0.031 | 0.047 | 0.064 | -0.04 | 0.01 | 0.017 | 0.011
MRPL58 (UniProt Q14197) | 0.104 | -0.017 | 0.033 | -0.033 | -0.043 | 0.004 | 0.148 | -0.151 | 0.04 | 0.019 | 0 | -0.065 | 0.027 | -0.045 | 0.033 | 0.011 | -0.078 | -0.021 | -0.02 | -0.04
OTUD7B (UniProt Q6GQQ9) | 0.033 | 0.011 | 0.116 | -0.029 | -0.049 | 0.018 | 0.017 | -0.042 | 0.015 | -0.011 | -0.052 | -0.099 | 0.005 | 0.022 | -0.011 | 0.042 | 0.049 | -0.006 | -0.031 | 0.062
MRPS12 (UniProt O15235) | 0.062 | 0.035 | 0.003 | 0.045 | 0.011 | 0.001 | -0.038 | 0.001 | 0.016 | 0.028 | -0.015 | 0.026 | -0.021 | 0.015 | 0.067 | 0.011 | -0.168 | -0.027 | -0.053 | -0.032
NDUFA4 (UniProt O00483) | -0.009 | 0.245 | 0.058 | 0.011 | 0.122 | 0.085 | 0.067 | -0.134 | 0.018 | -0.063 | 0.022 | 0.055 | 0.054 | 0.143 | 0.004 | 0.028 | 0.009 | 0.055 | -0.079 | -0.133
NFKBIE (UniProt O00221) | 0.046 | 0.051 | 0.174 | 0.081 | -0.106 | -0.024 | -0.07 | -0.045 | -0.123 | -0.025 | -0.068 | 0.029 | 0.055 | 0.054 | 0.013 | 0.038 | -0.14 | 0.047 | -0.03 | 0.014
NEK7 (UniProt Q8TDX7) | 0.086 | 0.024 | 0.002 | -0.006 | -0.091 | -0.025 | -0.13 | 0.041 | 0.013 | 0.04 | -0.055 | -0.113 | 0.552 (active) | 0.007 | -0.013 | 0 | 0.003 | 0.038 | 0.057 | -0.049
NUMBL (UniProt Q9Y6R0) | -0.06 | 0.014 | -0.005 | -0.009 | -0.037 | 0.189 | 0.032 | -0.011 | 0.052 | -0.278 | -0.032 | -0.103 | -0.023 | -0.218 | 0.023 | 0.189 | -0.068 | -0.064 | 0.044 | 0.09
PANK1 (UniProt Q8TE04) | 0.086 | 0.036 | 0.097 | -0.231 | -0.063 | 0.056 | 0.226 | -0.253 | 0 | 0.052 | 0.002 | 0.025 | 0.051 | -0.082 | -0.076 | 0.312 | 0.173 | 0.001 | -0.096 | 0.072
MYCBP (UniProt Q99417) | -0.001 | 0 | 0.16 | -0.003 | 0.044 | -0.007 | -0.589 (active) | 0.189 | 0.021 | 0.035 | -0.244 | 0.045 | -0.02 | 0.022 | -0.031 | 0.005 | -0.069 | 0.022 | -0.001 | -0.029
PARP14 (UniProt Q460N5) | 0.067 | 0.062 | 0.038 | 0.007 | 0.001 | 0.003 | -0.08 | 0.075 | 0.119 | -0.058 | 0.009 | -0.238 | -0.15 | -0.007 | -0.09 | 0.021 | 0.082 | -0.127 | 0 | -0.014
NPTN (UniProt Q9Y639) | -0.028 | -0.042 | 0.007 | 0.032 | -0.038 | -0.017 | -0.019 | 0.052 | 0.02 | -0.016 | -0.023 | -0.01 | 0 | -0.185 | 0.03 | -0.023 | 0.015 | 0.011 | 0.042 | 0.024
OAT (UniProt P04181) | 0.066 | 0.003 | -0.012 | -0.019 | -0.014 | -0.006 | -0.119 | 0.014 | -0.004 | -0.024 | -0.023 | -0.016 | -0.03 | -0.016 | -0.023 | -0.022 | 0.091 | 0.036 | 0.006 | 0.008
OARD1 (UniProt Q9Y530) | -0.011 | 0.004 | -0.01 | -0.01 | -0.031 | 0.022 | -0.056 | -0.034 | 0.006 | 0.002 | -0.003 | -0.097 | 0 | 0.037 | -0.11 | 0.011 | 0.018 | 0.011 | 0.028 | -0.014
OSBPL6 isoform 5 (UniProt Q9BZF3) | -0.026 | -0.021 | -0.015 | -0.052 | -0.072 | 0.015 | -0.004 | 0.084 | -0.009 | -0.035 | -0.056 | -0.05 | -0.043 | -0.063 | -0.047 | -0.005 | 0.015 | -0.068 | -0.004 | 0.164
